# Test results taken from PubChem BioAssay AID1159580 (chemical genetic matrix, 2015).
# The whole screen tested about 5,500 compounds, of which about 2,000 (36%) were called active. Roughly 18% stayed inconclusive and do not appear here. The list shows a part of the results. Values without a mark were called inactive. Rule as the data show it: active = normalized growth mostly below about 0.91 (no sharp cut-off); inconclusive = no clear call, values can overlap the other calls; inactive = mostly above about 0.92.
# Assay: chemical genetic growth profiling, strain panel (AID 1159580);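 also: tested at 20 µM; growth read once vehicle control cultures reached saturation at 30 °C; 1 = growth at the plate median or of vehicle wells; lower values mean less growth of the strain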
# Settings: growth OD
smiles,measurement,setting,value
CCCSc1ccc2nc(NC(=O)OC)[nH]c2c1,normalized growth,"S. cerevisiae deletion strains, locus YJR075W, strain HOC1, hits give low values",0.97
same,normalized growth,"S. cerevisiae deletion strains, locus YKL009W, strain mrt4, hits give low values",0.938
same,normalized growth,"S. cerevisiae deletion strains, locus YKL068W, hits give low values",0.972
same,normalized growth,"S. cerevisiae deletion strains, locus YKL085W, strain MDH1 (second series), hits give low values",0.986
same,normalized growth,"S. cerevisiae deletion strains, locus YKL085W, strain MDH1, hits give low values",0.986
same,normalized growth,"S. cerevisiae deletion strains, locus YKL160W, strain elf1, hits give low values",1.01
same,normalized growth,"S. cerevisiae deletion strains, locus YKL190W, strain CNB1, hits give low values",0.988
same,normalized growth,"S. cerevisiae deletion strains, locus YKR001C, strain vps1, hits give low values",0.882 (active)
same,normalized growth,"S. cerevisiae deletion strains, locus YKR026C, strain gcn3, hits give low values",1.01
same,normalized growth,"S. cerevisiae deletion strains, locus YKR091W, strain srl3, hits give low values",1.01
same,normalized growth,"S. cerevisiae deletion strains, locus YLL001W, strain dnm1, hits give low values",0.999
same,normalized growth,"S. cerevisiae deletion strains, locus YLL026W, hits give low values",1.01
same,normalized growth,"S. cerevisiae deletion strains, locus YLL041C, strain sdh2, hits give low values",1
same,normalized growth,"S. cerevisiae deletion strains, locus YLR027C, strain aat2, hits give low values",1
same,normalized growth,"S. cerevisiae deletion strains, locus YLR039C, strain RIC1, hits give low values",0.731
same,normalized growth,"S. cerevisiae deletion strains, locus YLR058C, strain SHM2, hits give low values",0.988
same,normalized growth,"S. cerevisiae deletion strains, locus YLR102C, strain apc9, hits give low values",0.973
same,normalized growth,"S. cerevisiae deletion strains, locus YLR113W, strain HOG1, hits give low values",0.979
same,normalized growth,"S. cerevisiae deletion strains, locus YLR221C, strain rsa3, hits give low values",1.01
same,normalized growth,"S. cerevisiae deletion strains, locus YLR258W, strain gsy2, hits give low values",1.01
same,normalized growth,"S. cerevisiae deletion strains, locus YLR262C, strain YPT6 (second series), hits give low values",0.874
same,normalized growth,"S. cerevisiae deletion strains, locus YLR262C, strain YPT6, hits give low values",0.732
same,normalized growth,"S. cerevisiae deletion strains, locus YLR268W, strain sec22, hits give low values",0.847 (active)
same,normalized growth,"S. cerevisiae deletion strains, locus YLR320W, strain mms22, hits give low values",1.01
same,normalized growth,"S. cerevisiae deletion strains, locus YLR330W, strain CHS5, hits give low values",0.982
same,normalized growth,"S. cerevisiae deletion strains, locus YLR342W, strain FKS1 (second series), hits give low values",1.01
same,normalized growth,"S. cerevisiae deletion strains, locus YLR342W, strain FKS1, hits give low values",1.02
same,normalized growth,"S. cerevisiae deletion strains, locus YLR357W, strain rsc2, hits give low values",0.975
same,normalized growth,"S. cerevisiae deletion strains, locus YLR370C, strain arc18, hits give low values",1
same,normalized growth,"S. cerevisiae deletion strains, locus YLR371W, strain rom2, hits give low values",0.967
same,normalized growth,"S. cerevisiae deletion strains, locus YLR384C, strain iki3, hits give low values",0.997
same,normalized growth,"S. cerevisiae deletion strains, locus YLR418C, strain cdc73, hits give low values",0.886
same,normalized growth,"S. cerevisiae deletion strains, locus YML016C, strain PPZ1, hits give low values",0.993
same,normalized growth,"S. cerevisiae deletion strains, locus YML032C, strain rad52, hits give low values",0.947
same,normalized growth,"S. cerevisiae deletion strains, locus YML120C, strain ndi1, hits give low values",1
same,normalized growth,"S. cerevisiae deletion strains, locus YML124C, strain tub3, hits give low values",0.202 (active)
same,normalized growth,"S. cerevisiae deletion strains, locus YMR058W, strain fet3, hits give low values",1.01
same,normalized growth,"S. cerevisiae deletion strains, locus YMR078C, strain ctf18, hits give low values",0.964
same,normalized growth,"S. cerevisiae deletion strains, locus YMR125W, strain sto1, hits give low values",1.02
same,normalized growth,"S. cerevisiae deletion strains, locus YMR129W, hits give low values",1.01
same,normalized growth,"S. cerevisiae deletion strains, locus YMR205C, strain PFK2, hits give low values",1.03
same,normalized growth,"S. cerevisiae deletion strains, locus YMR223W, strain ubp8, hits give low values",0.997
same,normalized growth,"S. cerevisiae deletion strains, locus YMR231W, strain pep5, hits give low values",1.03
same,normalized growth,"S. cerevisiae deletion strains, locus YMR263W, strain SAP30, hits give low values",0.941
same,normalized growth,"S. cerevisiae deletion strains, locus YMR307W, strain GAS1, hits give low values",1.19
same,normalized growth,"S. cerevisiae deletion strains, locus YNL067W, strain RPL9B, hits give low values",0.942
same,normalized growth,"S. cerevisiae deletion strains, locus YNL071W, strain lat1, hits give low values",1.02
same,normalized growth,"S. cerevisiae deletion strains, locus YNL128W, strain TEP1, hits give low values",0.989
same,normalized growth,"S. cerevisiae deletion strains, locus YNL153C, strain GIM3, hits give low values",0.0651 (active)
same,normalized growth,"S. cerevisiae deletion strains, locus YNL183C, strain NPR1, hits give low values",0.896
same,normalized growth,"S. cerevisiae deletion strains, locus YNL209W, strain ssb2, hits give low values",1
same,normalized growth,"S. cerevisiae deletion strains, locus YNL233W, strain BNI4, hits give low values",0.965
same,normalized growth,"S. cerevisiae deletion strains, locus YNL248C, strain rpa49, hits give low values",1
same,normalized growth,"S. cerevisiae deletion strains, locus YNL250W, strain rad50, hits give low values",0.999
same,normalized growth,"S. cerevisiae deletion strains, locus YNL271C, strain bni1, hits give low values",0.973
same,normalized growth,"S. cerevisiae deletion strains, locus YNL298W, strain CLA4, hits give low values",0.947
same,normalized growth,"S. cerevisiae deletion strains, locus YNL307C, strain MCK1, hits give low values",0.948
same,normalized growth,"S. cerevisiae deletion strains, locus YNL322C, strain KRE1 (second series), hits give low values",1.01
same,normalized growth,"S. cerevisiae deletion strains, locus YNL322C, strain KRE1, hits give low values",0.996
same,normalized growth,"S. cerevisiae deletion strains, locus YNR049C, strain mso1, hits give low values",1.01
same,normalized growth,"S. cerevisiae deletion strains, locus YNR052C, strain pop2, hits give low values",0.958
same,normalized growth,"S. cerevisiae deletion strains, locus YOL006C, strain TOP1, hits give low values",0.729
same,normalized growth,"S. cerevisiae deletion strains, locus YOL012C, strain htz1",0.603
same,normalized growth,"S. cerevisiae deletion strains, locus YOL147C, strain pex11, hits give low values",0.967
same,normalized growth,"S. cerevisiae deletion strains, locus YOR001W, strain rrp6, hits give low values",1.01
same,normalized growth,"S. cerevisiae deletion strains, locus YOR061W, strain CKA2, hits give low values",0.996
same,normalized growth,"S. cerevisiae deletion strains, locus YOR069W, strain VPS5, hits give low values",0.99
same,normalized growth,"S. cerevisiae deletion strains, locus YOR070C, strain gyp1, hits give low values",1.01
same,normalized growth,"S. cerevisiae deletion strains, locus YOR080W, strain dia2, hits give low values",1.02
same,normalized growth,"S. cerevisiae deletion strains, locus YOR083W, strain WHI5, hits give low values",1.01
same,normalized growth,"S. cerevisiae deletion strains, locus YOR106W, strain vam3, hits give low values",0.997
same,normalized growth,"S. cerevisiae deletion strains, locus YOR136W, strain idh2, hits give low values",0.996
same,normalized growth,"S. cerevisiae deletion strains, locus YOR144C, strain elg1, hits give low values",0.965
same,normalized growth,"S. cerevisiae deletion strains, locus YOR184W, strain ser1, hits give low values",0.893
same,normalized growth,"S. cerevisiae deletion strains, locus YOR231W, strain MKK1, hits give low values",0.941
same,normalized growth,"S. cerevisiae deletion strains, locus YOR265W, strain rbl2, hits give low values",1.02
same,normalized growth,"S. cerevisiae deletion strains, locus YOR270C, strain vph1, hits give low values",0.963
same,normalized growth,"S. cerevisiae deletion strains, locus YOR290C, strain snf2, hits give low values",0.98
same,normalized growth,"S. cerevisiae deletion strains, locus YOR316C, strain cot1, hits give low values",0.959
same,normalized growth,"S. cerevisiae deletion strains, locus YPL051W, strain arl3, hits give low values",0.998
same,normalized growth,"S. cerevisiae deletion strains, locus YPL055C, strain LGE1, hits give low values",0.945
same,normalized growth,"S. cerevisiae deletion strains, locus YPL078C, strain atp4, hits give low values",1.01
same,normalized growth,"S. cerevisiae deletion strains, locus YPL106C, strain sse1, hits give low values",1.04
same,normalized growth,"S. cerevisiae deletion strains, locus YPL240C, strain hsp82, hits give low values",1
same,normalized growth,"S. cerevisiae deletion strains, locus YPL241C, strain CIN2, hits give low values",0.0807 (active)
same,normalized growth,"S. cerevisiae deletion strains, locus YPL256C, strain CLN2, hits give low values",0.933
same,normalized growth,"S. cerevisiae deletion strains, locus YPR119W, strain clb2, hits give low values",0.963
same,normalized growth,"S. cerevisiae deletion strains, locus YPR141C, strain kar3, hits give low values",0.992
same,normalized growth,"S. cerevisiae deletion strains, locus YPR163C, strain tif3, hits give low values",0.904 (active)
same,normalized growth,"S. cerevisiae deletion strains, locus YPR167C, strain met16, hits give low values",0.954
same,normalized growth,"S. cerevisiae deletion strains, strain wtn01, hits give low values",0.916
same,normalized growth,"S. cerevisiae strains, strain wild type, hits give low values",1
